This note sets out measurements from PMC4336329 (PLoS ONE, 2015).

Among all 310,000 compounds or so, about 14,000 (4.5%) showed an effect of 50% or more. Effects have a minus sign here. This excerpt belongs to a sample that is enriched for strong results.
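Note: peak tail current of the secondary pulse compared with the same well before compound.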

For the test, the target named is human ether-à-go-go-related gene (hERG) potassium channel (human, UniProt Q12809). The test can be described thus: primary screen, population patch clamp on CHO cells stably expressing hERG; higher = less effect of the substance.
human ether-à-go-go-related gene (hERG) potassium channel, sequence (Q12809 whole entry, looked up): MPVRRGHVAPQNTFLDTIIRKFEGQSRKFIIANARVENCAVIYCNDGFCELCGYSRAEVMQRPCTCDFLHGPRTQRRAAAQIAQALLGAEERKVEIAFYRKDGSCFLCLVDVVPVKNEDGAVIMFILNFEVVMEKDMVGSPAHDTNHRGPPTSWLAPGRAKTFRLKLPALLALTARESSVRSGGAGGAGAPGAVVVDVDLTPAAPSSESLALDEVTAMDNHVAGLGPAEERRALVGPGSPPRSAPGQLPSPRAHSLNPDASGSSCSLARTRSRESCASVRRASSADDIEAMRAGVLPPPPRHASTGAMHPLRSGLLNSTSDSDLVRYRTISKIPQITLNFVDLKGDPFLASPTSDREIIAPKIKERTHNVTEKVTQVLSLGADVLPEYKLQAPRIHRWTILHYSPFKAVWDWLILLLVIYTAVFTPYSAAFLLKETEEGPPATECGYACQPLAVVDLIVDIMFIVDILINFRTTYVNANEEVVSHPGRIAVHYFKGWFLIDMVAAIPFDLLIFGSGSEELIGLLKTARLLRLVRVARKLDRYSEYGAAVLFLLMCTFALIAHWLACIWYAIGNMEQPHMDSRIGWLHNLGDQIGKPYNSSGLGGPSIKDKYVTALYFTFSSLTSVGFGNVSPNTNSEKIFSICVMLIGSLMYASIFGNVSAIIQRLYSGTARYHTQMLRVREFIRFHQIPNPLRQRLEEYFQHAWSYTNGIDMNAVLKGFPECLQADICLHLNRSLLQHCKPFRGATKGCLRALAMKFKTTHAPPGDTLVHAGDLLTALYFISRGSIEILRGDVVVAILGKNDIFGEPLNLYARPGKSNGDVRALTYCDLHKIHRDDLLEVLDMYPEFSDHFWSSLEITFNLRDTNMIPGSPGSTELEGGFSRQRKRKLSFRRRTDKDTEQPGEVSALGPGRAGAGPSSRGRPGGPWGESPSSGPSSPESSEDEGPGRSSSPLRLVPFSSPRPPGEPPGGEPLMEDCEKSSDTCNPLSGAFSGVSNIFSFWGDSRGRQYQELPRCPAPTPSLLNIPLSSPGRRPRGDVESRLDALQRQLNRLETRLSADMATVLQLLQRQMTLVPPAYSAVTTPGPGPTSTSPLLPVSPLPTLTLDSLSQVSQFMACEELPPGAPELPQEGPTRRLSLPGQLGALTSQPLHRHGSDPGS
As to `Cc1nc2nc(C)c(CCC(=O)N3CCN(c4ccccn4)CC3)c(C)n2n1`, the “hERG current change (%, negative = inhibition) at 10uM” value is reported as -46.1%.
In the case of `Cc1cccc(Oc2ncc(-c3ccc(Cl)cc3)cn2)c1` it was 5.22%.
On to `Cc1ccc(C(=O)N/C(=C/c2cccs2)C(=O)N2CCCCCC2)cc1`, for which the “hERG current change (%, negative = inhibition) at 10uM” value is listed as -46%.
As to `Cc1ccc(-c2nnc(N3CCCCC3)c3ccccc23)cc1`, the “hERG current change (%, negative = inhibition) at 10uM” value is listed as -11.2%.
Take `CN(C)CCNC(=O)c1cc2sc3ccccc3c2s1.Cl`: the “hERG current change (%, negative = inhibition) at 10uM” value is listed as -31.5%.
Take `CCC(=O)N1N=C(c2cccs2)CC1c1ccc(OC)cc1` (stereo not shown): the “hERG current change (%, negative = inhibition) at 10uM” value turned out to be 15.9%.
For the compound `O=C(CSc1nc(=O)n2ccccc2n1)N1N=C(c2cccs2)CC1c1ccc(F)cc1` (stereo not shown), the “hERG current change (%, negative = inhibition) at 10uM” value is given as -52.2%.
Under `O=C(c1ccccc1)N(Cc1cccc(Br)c1)C1CCS(=O)(=O)C1` (stereo not shown) stands -7.59%; under `CCC(C(=O)Nc1ccncc1)c1ccccc1` (stereo not shown), 0.0329%; under `COc1ccc(SCC(=O)Nc2ccc(N3CCN(C)CC3)c(F)c2)cc1`, -49.7%.
As for `COc1ccc(Cl)cc1N(CC(=O)NCC(C)C)S(=O)(=O)c1ccc(C)c([N+](=O)[O-])c1`, the “hERG current change (%, negative = inhibition) at 10uM” value was 8.34%.
In the case of `O=C(CSc1oc(-c2ccco2)nc1S(=O)(=O)c1ccc(Cl)cc1)NCC1CCCO1` (stereo not shown) it was -41.3%; in that of `CN(C)c1ccc(-c2nc3ccccc3n2C)cc1`, -49.9%; in that of `CC(=O)N(CC(=O)O)c1ccccc1`, 10.5%.
In the case of `Clc1cc(Br)ccc1OCCOCCN1CCCC1.O=C(O)C(=O)O` it was -57.1%; in that of `Nc1cc(C(=O)OCC(=O)c2ccc(CC(=O)N3CCOCC3)s2)ccc1Cl`, -27.8%; in that of `Cc1ccccc1NC(=S)N(CCN1CCCCCC1)Cc1cccs1`, -39.5%.
Under `Cc1cnc(CN2CCCC(C(=O)c3ccc4c5c(cccc35)CC4)C2)[nH]1` (stereo not shown) stands -31.7%; under `CCCn1c(=NC(=O)c2c(-c3c(F)cccc3Cl)noc2C)c(C(=O)OCC)cc2c(=O)n3ccccc3nc21`, 5.26%; under `COc1cccc(OCCOc2ccc(/C=C3\C(=N)N4N=C(S(C)(=O)=O)SC4=NC3=O)cc2OC)c1`, 23.4%.
Regarding `CNC(=O)c1ccsc1NC(=O)CS(=O)(=O)c1ccc(Cl)cc1`, the “hERG current change (%, negative = inhibition) at 10uM” value is on record as -38.6%.
For `Cc1cccc(NC(=O)C2CCN(C(=O)c3ccc(Cl)cc3)CC2)n1`, the “hERG current change (%, negative = inhibition) at 10uM” value is reported as -51.5%.
`Cc1nn(Cc2ccccc2)c(C)c1C(=O)OCC(=O)c1cc(C)n(CC(F)(F)F)c1C`: the “hERG current change (%, negative = inhibition) at 10uM” value is -2.57%.
For `COc1ccc(NC(=S)NCCN2CCC(C)CC2)cc1`, the “hERG current change (%, negative = inhibition) at 10uM” value is -46%.
In the case of `CCn1cc(C(=O)O)c(=O)c2cc(F)c(N/N=C/c3ccccc3)cc21` it was -27.2%; in that of `Cc1ccc(F)cc1NC(=O)C12CC3CC(C1)CC(n1cnc([N+](=O)[O-])n1)(C3)C2`, -52.8%; in that of `COc1ccc(/C=C/CN2CCN(CC(C)C)C(CCO)C2)cc1` (stereo not shown), -52.2%.
Consider `COCc1nc2ccccc2n1Cc1cccc(C)c1`, for which the “hERG current change (%, negative = inhibition) at 10uM” value is -12.8%.
In the case of `COc1ccc2c(CC(=O)OCC(=O)c3ccc(F)cc3)coc2c1`, the “hERG current change (%, negative = inhibition) at 10uM” value was 6.5%.
Regarding `CCN(CCCNC(=O)CSc1cc(=O)n(C)c2cc(Cl)ccc12)Cc1ccccc1`, the “hERG current change (%, negative = inhibition) at 10uM” value was -58.8%.
In the case of `CC1CCCCN1CC(=O)Nc1ccc(Oc2ccccc2)cc1.Cl` (stereo not shown), the “hERG current change (%, negative = inhibition) at 10uM” value is listed as -50.7%.
On to `Cc1c(C(=O)O)cccc1-c1ccc(/C=N/Nc2ccc(Br)cc2)o1`, for which the “hERG current change (%, negative = inhibition) at 10uM” value is 30.2%.
In the case of `O=C(Nc1cccc2ncccc12)c1ccc(-c2ccc(Cl)cc2Cl)o1` it was -7.06%; in that of `CCCC(=O)c1ccc(N2CCN(C(=O)c3ccc(Br)cc3)CC2)c(F)c1`, 2.35%; in that of `CCOc1ccc(C(=O)Nn2cnnc2)cc1`, 2.29%.
In the case of `CN(C)S(=O)(=O)c1cccc(NC(=O)c2sccc2-c2ccccc2)c1`, the “hERG current change (%, negative = inhibition) at 10uM” value is on record as -26.1%.
For the compound `COC(=O)c1ccc(CSc2nnc3c(Cl)cc(Cl)cn23)o1`, the “hERG current change (%, negative = inhibition) at 10uM” value stood at 10.9%.
On to `Cc1cc(NC(=O)CCC(=O)N(CC(=O)NCC2CCCO2)c2ccc(C)c(C)c2)no1` (stereo not shown), for which the “hERG current change (%, negative = inhibition) at 10uM” value is recorded as 8.68%.
`Cc1c(C(=O)N2CCC3(CC2)OCCO3)sc2ncnc(N3CCN(c4ccccn4)CC3)c12`: the “hERG current change (%, negative = inhibition) at 10uM” value is reported as -44.2%.
Under `COc1cc(/C=N/NC(=O)[C@H](Cc2c[nH]c3ccccc23)NC(=O)OCC(C)C)cc([N+](=O)[O-])c1O` stands 10.3%; under `COc1ccc(S(=O)(=O)NCC(c2ccc3c(c2)OCO3)N2CCN(C)CC2)cc1OC` (stereo not shown), -15.5%; under `NC(=O)C1CCN(Cc2ccc(OCc3ccccc3)cc2)CC1.O=C(O)C(=O)O`, -29.5%.
Under `COc1ccccc1CC(=O)Nc1ccc(S(=O)(=O)N2CCN(C)CC2)cc1` stands 14.4%; under `COC(=O)C1=C(C)N(Cc2ccccc2)C(=NCCCCO)N[C@H]1c1ccccc1`, -53.2%; under `O=C(O)c1c2c(nc3ccccc13)CCCCC2`, 15.8%.
Under `COc1ccc(OC)c(/C=N/N(CCC#N)C2=NS(=O)(=O)c3ccccc32)c1` stands 6.86%.
Turning to `Cn1cccc1C(=O)N/N=C/c1c(Cl)cccc1Cl`, the “hERG current change (%, negative = inhibition) at 10uM” value is on record as 3.26%.
In the case of `O=[N+]([O-])c1ccccc1N/N=C1\CC2CC=CC12` (stereo not shown) it was 46.5%; in that of `Cc1cc(C)nc(NC2=NCC(=O)N2CCc2c[nH]c3ccccc23)n1`, -2.13%; in that of `O=S(=O)(c1cccs1)N1CCC(Cc2ccccc2)CC1`, 6.58%.
Under `CCCCCC(=O)N1CCN(CCN=CC2=C(O)CC(c3cccs3)CC2=O)CC1` (stereo not shown) stands -106%.
In the case of `COc1ccc(C(=O)NC(=S)Nc2cccc3nc(C)ccc23)cc1OC` it was 8.45%.
Consider `O=C(Nc1c(C(=O)N2CCC(N3CCCCC3)CC2)oc2ccccc12)c1c(F)cccc1F`, for which the “hERG current change (%, negative = inhibition) at 10uM” value was -51.7%.
In the case of `CSc1ccc(/C=N/N2CCN(Cc3ccccc3)CC2)cc1` it was -5.46%; in that of `Cl.O=C(c1cccc(S(=O)(=O)N2CCCCC2)c1)N1CCN(Cc2ccccc2)CC1`, -56.6%.
For `O=C(CSc1nc2ccccc2c(=O)n1-c1ccccc1Cl)Nc1cccc(S(=O)(=O)N2CCOCC2)c1`, the “hERG current change (%, negative = inhibition) at 10uM” value was -6.76%.
In the case of `CN(CC(=O)Nc1ccc(F)cc1)C(=O)COC(=O)C1CCN(c2ccc(C(F)(F)F)cn2)CC1` it was -65.5%; in that of `CCn1c(Cc2ccccc2)nnc1SCC(=O)Nc1ccc(S(N)(=O)=O)cc1`, 2.13%.
In the case of `COc1ccccc1NS(=O)(=O)c1cccc(NC(=O)c2nc3nc(C)cc(C)n3n2)c1` it was -55.2%; in that of `Cn1nc(C(=O)Nc2nc3ccccc3[nH]2)c2ccccc2c1=O`, -47.1%; in that of `Cc1ccc(S(=O)(=O)N2CCC(C(=O)OCc3ccc([N+](=O)[O-])cc3)CC2)cc1`, -69.8%.
Under `C/C(=N\NC(=O)CCC(=O)O)c1c(-c2ccccc2)c2cc(Br)ccc2[nH]c1=O` stands 6.72%; under `CC(=O)c1cn(C)c(=O)n(C)c1=O`, 4.7%.
`O=C(COC(=O)CNC(=O)c1ccc(Br)o1)Nc1ccccc1OC(F)F`: the “hERG current change (%, negative = inhibition) at 10uM” value was -51.6%.
In the case of `O=C(Nc1ccccc1OC(F)F)c1ccc(Br)o1` it was -20.9%; in that of `CC1CN(CCCOc2ccc([N+](=O)[O-])cc2)CC(C)O1.O=C(O)C(=O)O` (stereo not shown), -71.6%; in that of `O=C1NC(Nc2nc3ccccc3s2)(C(F)(F)F)C(=O)N1C1CCCCC1` (stereo not shown), -6.17%.
Take `COc1ccc(C(=O)C[n+]2cc(Br)cc3ccccc32)cc1[N+](=O)[O-].[Br-]`: the “hERG current change (%, negative = inhibition) at 10uM” value is -66.3%.
For the compound `Nc1cc(C(=O)OCC(=O)N2CCOCC2)ccc1Cl`, the “hERG current change (%, negative = inhibition) at 10uM” value is on record as 17.8%.
Under `O=C(NCCc1cccnc1)C1CCC(=O)N(Cc2cccc(C(F)(F)F)c2)C1` (stereo not shown) stands -8.64%.
For `COc1cc(/C=C/CN2CCN(Cc3ccc(C)o3)C(CCO)C2)ccc1O` (stereo not shown), the “hERG current change (%, negative = inhibition) at 10uM” value is -6.62%.
As to `O=C(COc1ccccc1)N1CCN(C(=O)c2cccs2)CC1`, the “hERG current change (%, negative = inhibition) at 10uM” value is -13.4%.
`COc1ccc(S(=O)(=O)Cc2ccc(C(=O)N3CCN(c4ccc(Cl)cc4)CC3)o2)cc1`: the “hERG current change (%, negative = inhibition) at 10uM” value is -55.5%.
Under `CN1CCN(C(=O)c2ccc3c(c2)N(C)C(=O)/C(=C/c2cccc(Cl)c2)S3)CC1` stands -55.1%.
Under `COc1ccc(C(C(=O)NC2CCCC2)N(C(=O)c2ccoc2C)c2ccc(C)c(C)c2)cc1` (stereo not shown) stands 15.1%.
Turning to `C/C(=N\NC(=O)c1c(Br)c(C)nn1C)c1cccc(NC(=O)c2ccccc2C)c1`, the “hERG current change (%, negative = inhibition) at 10uM” value was -4.71%.
As to `COc1cc(N2C(=O)c3ccccc3C2=O)c(Cl)cc1C(=O)OCC(=O)N1CCOCC1`, the “hERG current change (%, negative = inhibition) at 10uM” value is -9.43%.
In the case of `CC(C)(C)c1ccccc1OCCN1CCCC1` it was -24.1%; in that of `CC(=O)Nc1ccc(S(=O)(=O)NCCC(=O)Nc2ccc(C)c(F)c2)cc1`, -0.433%; in that of `COc1cc(/C=N/N2CCN(c3ccccc3)CC2)cc(OC)c1OC(C)=O`, -39.4%.
In the case of `CCC(=NCCCn1ccnc1)c1c(O)n(-c2ccccc2)c(=O)[nH]c1=O` it was 7.4%.
Under `O=C(Nc1ccccc1F)C(=O)c1cn(CC(=O)N2CCCCC2)c2ccccc12` stands 13.8%; under `CC(C)c1ccc(NC(=S)NC2CCN(Cc3ccccc3)CC2)cc1`, -17.4%; under `COc1ccc(S(=O)(=O)Cc2ccc(C(=O)NC3CC3)o2)cc1`, -2.21%.
`O=C(O)CCC(=O)N1CCN(c2ncccc2C(F)(F)F)CC1`: the “hERG current change (%, negative = inhibition) at 10uM” value was 9.74%.
In the case of `CCC1=NN(C(=O)c2cccnc2)C(O)(C(F)(F)F)C1` (stereo not shown) it was 3.08%; in that of `Cc1ccc(OCCNC(=O)Cc2ccc(S(=O)(=O)N3CCOCC3)s2)cc1`, -24%; in that of `COc1cccc(/C=C2/Oc3ccccc3N(CC(=O)NCC3CCCO3)C2=O)c1` (stereo not shown), 14%.
